Literature values in PubChem BioAssay AID977610 (Shanghai Institute of Organic Chemistry, 2013).
The campaign covered roughly 3,600 compounds. About 3,600 (100%) were called active. The limit is not given here; nearly all actives have Ki up to about 18000 µM. So high a share suggests a set chosen from earlier hits. The list shows a part of the results. Numbered stars: 1 amine (or outer) side, 2 acyl side, 3 side chain; on linkers, the order of the positions; unused ones are H or OH. Square brackets hold non-standard residues; d marks the D form. Peptide text beside a SMILES is read from it. LeuΨ(S-CHOHCH2)Ala = CC(C)C[C@H](N[*:1])[C@@H](O)C[C@@H](C)C(=O)[*:2]; Orn(CH(NH2)2) = NC(N)NCCC[C@H](N)C(=O)O; Sta = CC(C)C[C@H](N)[C@@H](O)CC(=O)O

Test: PubChem AID 977610
Settings: PDB protein-ligand complexes, literature Ki

O=[N+]([O-])c1cccc2ncccc12
Ki (protein: PDE10A2, PDB entry 4lm1): 590 µM (active)

Nc1nc(N)c2cc(CNc3cc(Cl)ccc3Cl)cnc2n1
Ki (protein: Dihydrofolate reductase(Q35S, N64F mutants), PDB entry 3oaf): 0.0016 µM (active) | Ki (protein: human Dihydrofolate reductase, DHFR, PDB entry 4g95): 0.0244 µM (active)

CC[C@H](C)[C@H](NC(=O)[C@H](CO)NC(=O)[C@H](CCCCNC(C)=O)NC(=O)[C@H](Cc1ccccc1)NC(=O)[C@@H](NC(=O)[C@H](CCC(=O)O)NC(=O)[C@H](Cc1ccc(O)cc1)NC(=O)[C@@H](NC(=O)[C@@H](N)CCCNC(N)N)[C@@H](C)O)[C@@H](C)O)C(=O)N[C@@H](CCSC)C(=O)N[C@@H](CCCCN)C(=O)N[C@@H](CCCCN)C(=O)N[C@@H](CO)C(=O)O (H-[Orn(CH(NH2)2)]TYETFK(Ac)SIMKKS-OH)
Ki (protein: Bromodomain-containing protein 4, PDB entry 2lsp): 274 µM (active)

CC(C)C[C@H](NC(=O)[C@H](CC(N)=O)NC(=O)[C@@H](NC(=O)[C@H](CCC(=O)O)NC(=O)[C@H](CO)NC(=O)[C@H](Cc1c[nH]c2ccccc12)NC(=O)[C@@H](N)Cc1c[nH]c2ccccc12)C(C)C)[C@@H](O)C[C@@H](C)C(=O)N[C@@H](C)C(=O)N[C@@H](CCC(=O)O)C(=O)N[C@@H](Cc1ccccc1)C(=O)O (H-WWSEVN[LeuΨ(S-CHOHCH2)Ala]AEF-OH)
Ki (protein: Memapsin 2(?-secretase 1), PDB entry 1xn2): 3e-05 µM (active)

CC[C@H](C)[C@H](NC(=O)[C@H](CCC(=O)O)NC(=O)[C@H](CCC(=O)O)NC(=O)[C@@H](NC(=O)[C@@H](N)CCCCN)[C@@H](C)O)C(=O)N[C@@H](CO)C(=O)N[C@@H](CCC(=O)O)C(=O)N[C@H](C(=O)N[C@@H](CC(N)=O)C(=O)N[C@@H](CC(C)C)[C@@H](O)CC(=O)N[C@H](C(=O)N[C@@H](C)C(=O)N[C@@H](CCC(=O)O)C(=O)N[C@@H](Cc1ccccc1)C(=O)O)C(C)C)C(C)C (H-KTEEISEVN[Sta]VAEF-OH)
Ki (protein: Memapsin 2(?-secretase 1), PDB entry 1xn3): 0.04 µM (active)

Cn1ccnc1[C@@H](NC[C@H]1O[C@@H](n2ccc(=O)[nH]c2=O)C[C@@H]1O)c1ccccc1
Ki (protein: Deoxyuridine 5'-triphosphate nucleotidohydrolase, putative, PDB entry 3t6y): 3 µM (active)

O=c1ccn([C@H]2C[C@H](O)[C@@H](CNC(c3ccccc3)(c3ccccc3)c3ccccc3)O2)c(=O)[nH]1
Ki (protein: Deoxyuridine 5'-triphosphate nucleotidohydrolase, putative, PDB entry 3t60): 0.2 µM (active)

O=c1ccn([C@H]2C[C@H](O)[C@@H](CNC(c3ccccc3)c3ccccc3)O2)c(=O)[nH]1
Ki (protein: Deoxyuridine 5'-triphosphate nucleotidohydrolase, putative, PDB entry 3t64): 0.2 µM (active)

CN(C[C@H]1O[C@@H](n2ccc(=O)[nH]c2=O)C[C@@H]1O)C(c1ccccc1)c1ccccc1
Ki (protein: Deoxyuridine 5'-triphosphate nucleotidohydrolase, putative, PDB entry 3t70): 0.5 µM (active)

COC(=O)N[C@H](C(=O)N/[N+](=C\c1ccc(-c2ccsc2)cc1)CCC[C@@]1(O)Cc2ccc(cc2)CC/C=C\NC(=O)[C@H](C(C)C)NC1=O)C(C)(C)C
Ki (protein: HIV-1 protease, PDB entry 4cpw): 0.0315 µM (active)

COC(=O)N[C@H](C(=O)N/[N+](=C\c1ccc(C2=CCSC2)cc1)CCC[C@@]1(O)Cc2ccc(cc2)C/C=C\CNC(=O)[C@H](C(C)C)NC1=O)C(C)(C)C
Ki (protein: HIV-1 protease, PDB entry 4cpu): 0.0295 µM (active)

CC(C)CN(C[C@@H](O)[C@H](Cc1ccccc1)N[C@@H](O)O[C@H]1CO[C@H]2OCC[C@H]21)S(=O)(=O)c1ccc(C(=O)O)cc1
Ki (protein: Protease, PDB entry 4i8w): 1.27e-05 µM (active)

CCOP(=O)(COc1ccc(C[C@H](NC(=O)O[C@H]2CO[C@H]3OCC[C@H]32)[C@H](O)CN(CC(C)C)S(=O)(=O)c2ccc(OC)cc2)cc1)OCC
Ki (protein: HIV-1 Protease, PR1 E35EE (VPR1), PDB entry 4m8y): 0.00011 µM (active) | Ki (protein: HIV-1 Protease, PR2 (VPR2), PDB entry 4m8x): 6.3e-05 µM (active)

CC(C)CN(C[C@@H](O)[C@H](Cc1ccccc1)NC(=O)O[C@H]1CO[C@H]2OCC[C@H]21)S(=O)(=O)c1ccc(C(N)=O)cc1
Ki (protein: Protease, PDB entry 4i8z): 8.9e-06 µM (active)

NC1NC(=O)c2[nH]cc(CN3C[C@H](CO)[C@@H](O)C3)c2N1 (stereo partly drawn)
Ki (protein: Purine nucleoside phosphorylase (W16Y, W94Y, W178Y, H257W mutation), PDB entry 4eb8): 0.000151 µM (active)

NC1N[C@@](c2cccc(-c3cncnc3)c2)(c2ccnc(C(F)F)c2)c2cccc(F)c21 (stereo partly drawn)
Ki (protein: BETA-SECRETASE 1, PDB entry 4b05): 0.0261 µM (active)

CCC(CC)O[C@@H]1C=C(C(=O)O)C[C@H](NC(N)N)[C@H]1NC(C)=O
Ki (protein: Neuraminidase, PDB entry 4ks2): 0.00046 µM (active)

CCC(CC)O[C@@H]1CC(C(=O)O)=C[C@H](N)[C@H]1NC(C)=O
Ki (protein: Neuraminidase, PDB entry 4ks1): 0.0015 µM (active)

Cc1onc(-c2ccccc2Cl)c1C(=O)NCC(=O)O
Ki (protein: AmpC beta-lactamase, PDB entry 4kz5): 10000 µM (active)

C[C@@H](O)c1nc2cnc3[nH]ccc3c2n1C1CCC(C#N)CC1 (stereo partly drawn)
Ki (protein: Tyrosine-protein kinase JAK1, PDB entry 4ivb): 0.0019 µM (active) | Ki (protein: Tyrosine-protein kinase JAK2, PDB entry 4iva): 0.0684 µM (active)

C[C@@H](O)c1nc2cnc3[nH]ccc3c2n1C1CCC(CC#N)CC1 (stereo partly drawn)
Ki (protein: Tyrosine-protein kinase JAK1, PDB entry 4ivc): 0.0001 µM (active)

COc1ccc(C2CCCC3N=C(Nc4ccc(N5CCN(C)CC5)cc4)NN32)cc1 (stereo not drawn)
Ki (protein: Tyrosine-protein kinase JAK2, PDB entry 4jia): 0.0006 µM (active)

CC(=O)N[C@H]1[C@H]([C@H](O)[C@H](O)CO)O[C@@H](C(=O)O)C[C@@H]1N=C(N)N
Ki (protein: Neuraminidase from the B-Lyon-CHU-15.216-2011 virus, PDB entry 4cpz): 0.0209 µM (active)

CC(=O)N[C@H]1[C@H]([C@H](O)[C@H](O)CO)OC(C(=O)O)C[C@@H]1NC(N)N (stereo partly drawn)
Ki (protein: Human Sialidase Neu2, PDB entry 2f0z): 17 µM (active)

CC(=O)N[C@H]1[C@H]([C@H](O)[C@H](O)CO)OC(C(=O)O)C[C@@H]1O (stereo partly drawn)
Ki (protein: Trypanosoma cruzi trans-sialidase, PDB entry 1ms0): 1230 µM (active) | Ki (protein: human cytosolic sialidase Neu2, PDB entry 1vcu): 140 µM (active)

CCC(CC)(NC(=O)C(C)C)C(=O)N[C@@H](CCCNC(N)N)C(=O)NC1(C(=O)NC(c2ccc(F)cc2)c2ccc(F)cc2)CCCC1
Ki (protein: WD repeat-containing protein 5, PDB entry 4gm8): 0.001 µM (active)

CCC(CC)(NC(=O)C(C)C)C(=O)N[C@@H](CCCNC(N)N)C(=O)NC1(C(=O)NC(c2ccccc2)c2ccccc2)CCCC1
Ki (protein: WD repeat-containing protein 5, PDB entry 4gm3): 0.001 µM (active)

C[C@](COC(=O)CCCCC(=O)O)([C@@H](NCCC=O)C(=O)O)S(=O)O
Ki (protein: SHV-1 beta-lactamase, PDB entry 4mbf): 1.7 µM (active)

C[C@H](C(=O)O)c1ccc2c(c1)[nH]c1ccc(Cl)cc12
Ki (protein: E. coli sliding clamp, DNA polymerase III subunit beta, PDB entry 4mjr): 283 µM (active)
